# This is a sample that favours compounds with a hit; in the whole collection about 21% have one here.
# AMA1 RON2 block = inhibitors of Plasmodium falciparum AMA1-RON2 interaction; 360,000 compounds, 0.2% hits; AlphaScreen AMA1-biotinylated RON2 peptide binding; Potency, µM (doses to about 58.2 µM), inactives show top-dose activity change, negative = inhibition, usual class: inhibitors;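 also: potency is read from the fitted curve at half-maximal effect; 0% = vehicle wells and -100% = peptide control; nearly all actives have a fitted effect of over 45% in size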
#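 AMA1 (3D7) with his tag at 25 nM final met compounds first, then biotinylated RON2 peptide at 25 nM; detection used donor plus acceptor beads, 10 µg/mL apiece, read by AlphaScreen after 30 min at room temperature.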
# CHX counter = affects cycloheximide protein synthesis inhibition readout, counter-screen. cell reporter, cycloheximide protein synthesis inhibition counterscreen. max response, %. 300,000 compounds, 12% hits; in the data active = max response mostly above about 13%, no sharp cut-off; inactive = mostly below about 14%; also: read at 38.3 µM for the half of the compounds with a filed dose; 0% is about no effect
# Shiga inhibitor = inhibitors of Shiga toxin in Vero cells; Vero cells, Shiga toxin protein synthesis inhibition reporter; 290,000 compounds, 9.2% hits; AID 2315; inhibition, % at 38.7 µM; in the data active = inhibition mostly above about 28%, no sharp cut-off; inactive = mostly below about 43%; also: 0% is about no effect
# Pf growth 48h = P. falciparum growth inhibition at 48 hours (one generation); P. falciparum luciferase growth in erythrocytes, 48 h; Potency, µM (doses to about 28.7 µM), inactives show at the top dose activity change, negative = inhibition, actives largely listed as inhibitors; AID 504832; 310,000 compounds, 5.9% hits; also: potency is read from the fitted curve at half-maximal effect; % is scaled to controls: 0 for no effect and ±100 for the full control effect
#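 Cell-based growth assay: transgenic P. falciparum expressing firefly luciferase, cultured in red cells within RPMI 1640 containing 0.5% w/v Albumax, 24 mM bicarbonate and gentamycin. A drop in luciferase activity indicates inhibition.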
# HCV inhibitor = HCV inhibition | Potency, µM (titrated, usually from 41.8 µM), inactives show top-dose activity change, negative = inhibition, usual class: inhibitors | Huh7.5.1 HCVcc-Cre infection, luciferase reporter, 44 h | 340,000 compounds, 3.4% hits; also: potency is read from the fitted curve at half-maximal effect; % is scaled to controls: 0 for no effect and ±100 for the full control effect
#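 Infectious HCV cell culture screen: compound-treated cells (1,000/well, pre-plated 4 h) are infected with HCVcc-Cre at roughly 0.5 moi and grown 44 h. Infection is quantified by luciferase signal after 15 min substrate incubation at room temperature.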
# Pf growth 96h = P. falciparum growth inhibition at 96 hours. P. falciparum luciferase reporter growth, 96 h. AID 504834. 320,000 compounds, 6.9% hits. Potency, µM (highest dose often 28.7 µM), for inactives: at the highest dose activity change, negative = inhibition, actives largely listed as inhibitors; also: potency is read from the fitted curve at half-maximal effect; % is scaled to controls: 0 for no effect and ±100 for the full control effect
#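 Cell-based qHTS: luciferase-tagged P. falciparum in erythrocytes (2% hematocrit, 0.05% parasitemia final) incubated with compounds for 96 hours, 37 C, 5% CO2; luciferase detection reagent then added and luminescence measured.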
# * marks the source's active call; other numbers are inactive results; ? = inconclusive; . = no result shown; + = active, no number; [ ] = another dose, or the depositor's remark. Unless noted, calls follow the shape of the dose curve; as a rule, active = well fitted curve in the direction sought with a large enough effect; inconclusive = small, poorly fitted or top-dose-only effect, or another doubt; inactive = no such curve, though single readings can be large; an effect the other way counts as inactive or inconclusive.
SMILES,AMA1 RON2 block,CHX counter,Shiga inhibitor,Pf growth 48h,HCV inhibitor,Pf growth 96h
Cc1cccc(NC(=O)N2CCN(Cc3ccccc3)CC2)c1,-4.3%,21.1*,+,66.9%,7.6%,66.5%
COc1cccc(N2C(=NC(=O)C3CCCO3)SC3CS(=O)(=O)CC32)c1 (stereo not drawn),0.0%,-1.6,-7.3,-56.1%,13.5%,?
O=C(Nc1ccccc1F)NC1CCCCCCC1,-11.5%,57.3*,98.1*,113.5%,-17.0%,15.5%
C=CCNC(=O)C1CC(=O)N(c2ccc(OCC(=O)Nc3ccc(Cl)cc3)cc2)C1 (stereo not drawn),-2.0%,-4.6,-4.6,21.3%,0.8%,-3.6%
CCOC(=O)c1cn(CC)c2c(ccc3ccccc32)c1=O,22.1%,34.7*,41.8*,51.2%,?,-2.1%
CC(=O)Oc1ccccc1C(=O)N1CCN(S(=O)(=O)c2ccc3ccccc3c2)CC1,-3.4%,-1.5,3.5,.,2.4%,?
CNS(=O)(=O)c1ccc(OC)c(-c2nnc3c4ccccc4c(C)nn23)c1,8.9%,-4.7,-9.5,?,12.4%,?
Cc1ccccc1OCc1nc2ccccc2c(=O)n1/N=C/c1c[nH]c2ccccc12,-22.7%,-2.3,35.6,-69.9%,?,?
O=C(N/N=C/c1ccc[nH]1)c1cccc(Br)c1,69.6%,30.8*,+,1.9%,4.47µM*,13.1%
CCCn1c(N)c(C(=O)CSc2nnc(-c3ccoc3C)n2C)c(=O)n(C)c1=O,7.8%,.,.,?,8.5%,?
O=C(/C=C/c1ccco1)Nc1ccc(Oc2ccc(Cl)cc2)cc1,-12.0%,-2.6,0.2,8.28µM*,8.91µM*,3.2%
Cc1ccc(-n2nc3ccc(N)cc3n2)cc1Cl,0.0%,32.2*,67.4*,89.2%,-21.2%,4.15µM*
C=C(CC1([C@@H](NP(=O)(c2ccccc2)c2ccccc2)[C@H]2C[C@@H]2CCCC)CC1)c1ccccc1,-11.0%,0.8,-10.5,5.86µM*,4.8%,9.28µM*
COC(=O)N/N=C/c1cc(C)n(-c2ccc(Br)cc2)c1C,0.8%,8.6,22.4,?,?,?
CCOC(=O)C1CCN(S(=O)(=O)c2ccc3c(c2)CC(=O)N3)CC1,0.8%,1.2,-2.4,11.7µM*,20.4%,0.0%
Nc1nc(NCCOCCO)nc(Nc2cccc(F)c2)c1[N+](=O)[O-],-8.3%,-4.3,-15.5,?,?,?
COc1ccc(S(=O)(=O)Cc2ccc(C(=O)N3CCN(c4ccccn4)CC3)o2)cc1,-7.5%,-6.8,-11.3,.,?,1.0%
CN(C)c1ccc2c(c1)Sc1cc(N(C)C)ccc1N2C(=O)c1ccccc1,?,6.8,14.7,3.7µM*,-2.4%,1.65µM*
CN(C)c1ccnc(N(Cc2ccccc2)Cc2ccccc2)c1C#N,-8.9%,29.3*,49.9*,?,?,.
CC(C)N1CCCC(C)(C(=O)Nc2cccc(Oc3ccccc3)c2)C1 (stereo not drawn),10.6%,.,.,.,.,.
COC(=O)c1ccc(CSc2ncnc3c2nnn3-c2ccc(F)cc2)o1,0.5%,-2.5,12.6,1.04µM*,?,20.0%
CN(C(=O)CS(=O)(=O)c1cn(CC(=O)N2CCOCC2)c2ccccc12)c1ccccc1,5.2%,-4.3,28.6,-7.9%,22.3%,-1.0%
CCN(CC)S(=O)(=O)c1ccc(N2CCOCC2)c(NC(=O)c2cc(C)cc(C)c2)c1,-21.7%,-3.1,-2.9,10.4µM*,-24.7%,?
NS(=O)(=O)c1ccc(CNC(=O)c2cc(-c3cccnc3)nc3ccc(Br)cc23)cc1,14.8%,-1.5,-7.5,-23.9%,2.2%,?
O=C(CCS(=O)(=O)Cc1cccc(Cl)c1)NCCc1ccccc1,-1.0%,-2.2,51.0,17.7%,-2.8%,38.6%
SMILES,AMA1 RON2 block,CHX counter,Shiga inhibitor,Pf growth 48h,HCV inhibitor,Pf growth 96h
Cc1ccc(NC(CC(=O)c2ccccc2)c2ccc(F)cc2)cc1 (stereo not drawn),-11.7%,50.4*,68.7*,36.4%,7.6%,46.0%
CN(C)c1ccc(C(=O)NN2C(=O)c3ccccc3C2=O)cc1,-9.7%,15.2*,43.4,32.1%,10.8%,-22.8%
COc1cc(Cn2c(-c3ccc(O)c(OC)c3)nc3ccccc32)ccc1O,11.9%,-3.9,-1.7,2.94µM*,-4.4%,13.1µM*
CCN(CC)C(=O)Cn1cc(C(=O)C(=O)Nc2ccc3c(c2)OCCO3)c2ccccc21,-8.2%,48.2*,102.6*,8.0%,?,-5.9%
O=C(CSC1=NNC(c2ccccn2)S1)Nc1ccccc1 (stereo not drawn),-82.3%,21.8*,36.3,?,14.1µM*,?
COC(=O)C(NC(=O)c1ccccc1C)(Nc1ncc(S(=O)(=O)c2ccc([N+](=O)[O-])cc2)s1)C(F)(F)F (stereo not drawn),-23.8%,-2.0,4.8,11.7µM*,-16.9%,4.15µM*
COc1ccc2sc(NC(C)=O)nc2c1,-2.2%,33.6*,64.1*,169.8%,-6.7%,?
O=C(Cn1c(=O)oc2ccccc21)Nc1n[nH]c(=S)s1,37.3%,-1.9,-11.2,25.9%,8.4%,-1.8%
O=C(Nc1ccc(Cl)cn1)c1ccc(COc2ccccc2Br)o1,0.0%,60.8*,162.2*,79.1%,-14.0%,-1.8%
CCOc1cc(C)c(S(=O)(=O)Nc2ccc3cn[nH]c3c2)cc1C,-2.8%,-1.0,14.1,?,10µM*,?
CCOC(=O)c1c(-c2ccc(OC)cc2)oc2c1C(OC(C)=O)CCC2 (stereo not drawn),-15.0%,.,.,.,.,.
CCC(=O)Nc1ccc(N2CCOCC2)c(S(=O)(=O)Nc2ccc(OC)cc2)c1,-13.6%,3.0,17.2,6.8%,-29.2%,-9.4%
CC(C)CN(CC(C)C)CC(O)COc1ccc([N+](=O)[O-])cc1 (stereo not drawn),6.6%,0.6,10.0,11.7µM*,4.1%,-80.9%
CCOC(=O)Cn1cnc2c(nnn2-c2ccc(F)cc2)c1=O,-0.4%,0.7,-1.9,35.8%,21.2%,8.5%
CN(C)S(=O)(=O)c1ccc(C(=O)NCc2ccccc2)cc1,-10.2%,-4.3,-1.4,36.2%,-14.6%,10.4%
COCCNc1nc(SCC(=O)N2CCN(c3ccccc3OC)CC2)nc2ccccc12,-0.1%,-6.0,0.1,?,10µM*,25.7%
COc1ccc(S(=O)(=O)NCc2cccnc2)cc1NC(=O)c1ccc(Cl)cc1,2.9%,.,.,?,-6.4%,?
Cn1c(COc2ccccc2)nnc1SCC(=O)Nc1ccc(N2CCOCC2)c(Cl)c1,-2.6%,12.6,13.6,?,-28.6%,4.15µM*
Cc1sc2ncn(-n3c(C)ccc3C)c(=O)c2c1C,-1.9%,-0.7,26.4,?,-4.1%,?
CN(C)CCCN(C(=O)c1ccc(S(=O)(=O)N2CCc3ccccc32)cc1)c1nc2ccc(Cl)cc2s1,-28.4%,9.6,-16.3,10.4µM*,.,5.22µM*
CCOC(=O)c1c2c(n(C)c1C)C(=O)C(=O)c1ccc(Br)cc1-2,-0.4%,.,.,.,?,.
CNC(=O)Cn1nc(-c2ccc(Cl)cc2)c2ccccc2c1=O,8.0%,-3.5,19.2,8.9%,6.7%,12.1%
COc1ccc(OCc2nnc(SCC(=O)NC3CC4CCC3C4)o2)cc1 (stereo not drawn),1.0%,28.2*,44.2,-6.3%,8.2%,52.7%

# Source: PubChem (National Center for Advancing Translational Sciences (NCATS))
